# Hit rate of the full screen: of about 310,000 compounds, about 14,000 (4.5%) showed an effect of 50% or more. Effects have a minus sign here. Many of the other results were omitted from the sample, so strong results are more common in it than they were.
# Molecular target: human ether-à-go-go-related gene (hERG) potassium channel (human, UniProt Q12809)
# Experiment: primary screen, population patch clamp on CHO cells stably expressing hERG; higher = less effect of the substance
# 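Note: peak tail current of the secondary pulse compared with the same well before compound.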
# Chain of human ether-à-go-go-related gene (hERG) potassium channel (Q12809 whole entry, looked up): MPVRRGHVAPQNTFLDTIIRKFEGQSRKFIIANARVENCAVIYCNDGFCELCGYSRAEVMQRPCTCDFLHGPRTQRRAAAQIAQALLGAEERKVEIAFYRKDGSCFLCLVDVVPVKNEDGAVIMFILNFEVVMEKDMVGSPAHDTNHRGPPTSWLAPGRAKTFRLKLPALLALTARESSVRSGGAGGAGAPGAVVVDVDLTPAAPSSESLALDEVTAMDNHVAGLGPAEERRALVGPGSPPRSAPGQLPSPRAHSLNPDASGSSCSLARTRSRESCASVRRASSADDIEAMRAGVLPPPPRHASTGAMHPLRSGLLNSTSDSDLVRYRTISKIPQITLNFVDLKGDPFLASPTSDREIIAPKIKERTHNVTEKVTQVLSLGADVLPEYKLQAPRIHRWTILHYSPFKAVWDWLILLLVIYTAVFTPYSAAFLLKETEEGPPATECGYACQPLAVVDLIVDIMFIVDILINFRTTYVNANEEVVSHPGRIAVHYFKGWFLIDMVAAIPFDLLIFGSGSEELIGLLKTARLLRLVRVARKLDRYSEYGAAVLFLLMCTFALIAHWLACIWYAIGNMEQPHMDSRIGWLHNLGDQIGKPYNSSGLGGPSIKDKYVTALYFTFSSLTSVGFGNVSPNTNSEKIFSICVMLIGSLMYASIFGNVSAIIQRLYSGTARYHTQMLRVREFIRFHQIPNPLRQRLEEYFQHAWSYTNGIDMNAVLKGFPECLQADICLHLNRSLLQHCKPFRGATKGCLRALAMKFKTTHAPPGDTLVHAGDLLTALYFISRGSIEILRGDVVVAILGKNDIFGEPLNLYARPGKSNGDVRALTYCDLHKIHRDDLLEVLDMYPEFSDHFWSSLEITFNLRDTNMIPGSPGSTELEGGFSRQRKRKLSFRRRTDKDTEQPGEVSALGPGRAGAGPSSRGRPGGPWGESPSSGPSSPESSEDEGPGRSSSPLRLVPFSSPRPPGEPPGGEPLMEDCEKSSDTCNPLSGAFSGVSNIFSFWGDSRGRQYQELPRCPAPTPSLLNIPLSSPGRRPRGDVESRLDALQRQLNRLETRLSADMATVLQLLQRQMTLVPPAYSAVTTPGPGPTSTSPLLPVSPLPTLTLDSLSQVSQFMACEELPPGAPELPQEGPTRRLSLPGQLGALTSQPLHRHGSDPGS
row,SMILES,"hERG current change (%, negative = inhibition) at 10uM [%]"
1,O=c1[nH]c(=S)c2ncn(-c3ccccc3)c2[nH]1,11.7
2,Cc1cc(NC(=O)CN2C(=O)NC(C)(c3ccc(Cl)cc3)C2=O)no1 (centres unmarked),39.2
3,CCN(CC(=O)NCc1ccc(F)cc1)S(=O)(=O)c1ccc(C)cc1,-43.6
4,C=CCN1C(=O)C2C(C(=O)NC3CCCC3)C3C=CC2(O3)C1C(=O)NC1CCCC1 (centres unmarked),19
5,CCOc1ccc(-c2c(C)n([O-])c3c([n+]2=O)CCCCC3)cc1,17.4
6,O=C(N/N=C/c1cc(O)ccc1[N+](=O)[O-])c1ccc2c(c1)OCCO2,-2.12
7,COc1ccc(-n2nc3c(N4CCC(C(=O)NC5CCCCC5)CC4)nnc(C)c3c2C)cc1,-5.39
8,CCOCCCNC(=O)c1cn(CC)c2ccc(S(=O)(=O)N3CCC(C)CC3)cc2c1=O,-22.6
9,CC(C)=CC(=O)N1CC[C@@H](N2CCN(c3ccccc3F)CC2)[C@H](O)C1,1.23
10,COc1nc(N/N=C/c2cc3c(cc2Br)OCO3)nc(N2CCOCC2)n1,-27.8
11,CCN1CCN(CC(=O)Nc2nc3ccccc3s2)CC1.O=CO,-22.7
12,Cc1ccccc1Nc1nc(N)nc(COC(=O)CCS(=O)(=O)c2ccccc2)n1,-14.4
13,COc1ccc(-c2nnc(SCC(N)=O)n2N)cc1,6.29
14,O=C(CN1CCN(c2ccccn2)CC1)NCc1cccs1,-26.2
15,CCCC(=O)N1CCN(c2nnc(-c3ccc(C)cc3)c3ccccc23)CC1,-81.1
16,COc1ccccc1-c1ccc(=O)n(CC(=O)NC2CCc3ccccc32)n1 (centres unmarked),5.88
17,O=C(CN1CCN(Cc2ccc(F)cc2)CC1)Nc1nc2ccccc2s1,-69.3
18,O=C(CSc1ccc2nnc(-c3cccnc3)n2n1)Nc1ccccc1C(F)(F)F,-33.3
19,CCCCn1c(SCC(=O)Nc2cc(C)on2)nnc1-c1cccs1,-48.3
20,Cc1cccc(C(=O)NCC(c2ccc(F)cc2)N2CCOCC2)c1 (centres unmarked),-2.49
21,NC(=O)Nc1ccc(C(=O)OCC(=O)N2CCc3ccccc3C2)cc1,5.29
22,CCNC(=O)O/N=C(\C)c1sc(-c2ccccc2)nc1C,-11.2
23,O=c1cc(CSc2ccc(Cl)cc2)nc(-c2ccncc2)[nH]1,1.72

row,SMILES,"hERG current change (%, negative = inhibition) at 10uM [%]"
1,O=[N+]([O-])c1cc(Cl)cc(/C=N/NC(=S)Nc2ccc(S(=O)(=O)N3CCOCC3)cc2)c1O,14.3
2,Cc1nnc2ccc(-c3cccc(NC(=O)c4ccco4)c3)nn12,-5.08
3,COCCNC(=O)Nc1ccc2nc(-c3ccco3)c(-c3ccco3)nc2c1,4.08
4,OCC1CCCN(Cc2ccc(-c3ccccc3)cc2)C1 (centres unmarked),-28.4
5,O=C(O)c1cc(-c2cccs2)[nH]n1,15.5
6,O=C(NCc1ccc2c(c1)OCO2)c1cc(-c2ccccn2)nc2ccccc12,4.41
7,COc1ccc(NC(=S)N(CCCN2CCN(C)CC2)Cc2cccs2)cc1,-53.4
8,CCCC(=O)NC(=S)Nc1cccc(Cl)c1N1CCCCC1,14.1
9,COc1ccc(CCN(C)C(=O)c2ccc(COc3ccccc3)o2)cc1OC,-3.91
10,O=C(OCC(=O)N(CCc1ccccc1)Cc1ccccc1)c1cc(S(=O)(=O)N2CCOCC2)ccc1F,-10.8
11,CC1(OC(=O)CCc2ccccc2)C(=O)C=C2C=C(c3ccc(C#N)cc3)N(CCc3c[nH]c4ccccc34)C=C2C1=O (centres unmarked),-7.98
12,CCOC(=O)C1(CCOC)CCN(CC(C)Cc2ccc3c(c2)OCO3)CC1 (centres unmarked),-43.1
13,COC(=O)[C@@H](NC(=O)NCc1ccco1)C(C)C,2.75
14,CCOc1ccc(NS(=O)(=O)c2ccc(NC(=S)NC(=O)CC(C)C)cc2)cc1,8.92
15,CCn1c(SCC(=O)Nc2ccc(C)cc2)nnc1-c1cnccn1,-31.8
16,Cl.Nc1nonc1C(=O)NCCNCc1cc(Br)ccc1OCc1ccc(F)cc1,-38.2
17,CCOC(=O)N1CCN(C(=O)c2ccc(Cn3c(=S)[nH]c4ccc(Br)cc4c3=O)cc2)CC1,13.3
18,O=C(CCCC(=O)N1CCN(c2ccc([N+](=O)[O-])cc2)CC1)c1ccccc1,-72
19,O=C(c1ccc2c(c1)OCO2)N1CCc2ccccc21,-2.34
20,O=C(Nc1ccccc1-c1ccccc1)NC1CC2CCCC(C1)N2Cc1ccc(F)cc1 (centres unmarked),-66.4
21,COc1ccc(OC)c(C(=O)Cn2nnc3ccccc3c2=O)c1,9.14
22,C[C@@H]1CCC2[C@](C)(CO)[C@@H](O)CC[C@]2(C)[C@@]12CCC(CO)(CCO)O2 (some centres unmarked),26.8
23,CC1CCc2ccccc2N1C(=N)N(C)C.Cl (centres unmarked),3.44

row,SMILES,"hERG current change (%, negative = inhibition) at 10uM [%]"
1,N#Cc1ccc(N2CCN(c3ccc(F)cc3)CC2)cc1,-16.9
2,COC(=O)c1sccc1-n1cccc1C(=O)C(=O)N1CCOCC1,-78.3
3,COc1ccc(S(N)(=O)=O)cc1C(=O)OCCCOC(=O)c1cc(S(N)(=O)=O)ccc1OC,4.29
4,Cc1ccc([N+](=O)[O-])cc1N=C(c1cccc([N+](=O)[O-])c1)N1CCOCC1,-26
5,O=C(N/N=C/c1coc2ccc(Cl)cc2c1=O)c1ccncc1,6.28
6,CCN(CC)S(=O)(=O)c1ccc(N2CCCCC2)c(C(=O)Nc2ccccc2N2CCOCC2)c1,-51.1
7,CN1CCC(OC(=O)c2ccc(Br)cc2)CC1.Cl,-41.9
8,NC(=O)c1cc(N2C(=O)C=CC2=O)ccc1Cl,1.79
9,CC(C)(C)NC(=O)C(c1ccc(O)cc1)N(C(=O)CCC(=O)Nc1ccccn1)c1ccc(F)cc1 (centres unmarked),8.1
10,Cc1cc(OCC(=O)NCCc2c[nH]c3ccccc23)c2c(C)c(C)c(=O)oc2c1,3.37
11,CN1CCC(=O)N([C@H](CSc2ccc(Br)cc2)Cc2ccccc2)CC1,-64.8
12,COc1ccc(C2=NN(C(=O)CSc3nc(=O)n4ccc(C)cc4n3)C(c3ccc(C)cc3)C2)cc1 (centres unmarked),5.1
13,CCCNS(=O)(=O)c1ccc(CCC(=O)N2CCN(c3ccc(F)cc3)CC2)cc1,-43.7
14,Cc1nnc(N2CCC(C(=O)N3CCCCC3)CC2)c2nn(-c3ccc(Cl)cc3)c(C)c12,-73.9
15,O=C(c1ccccc1)n1ccc2ccccc21,-28
16,Cc1ccc(S(=O)(=O)N2CCN(c3ccnc4cc(Cl)ccc34)CC2)cc1C,30.7
17,CC(=O)c1ccc(N2CCN(C(=O)c3cn(Cc4ccccc4)nc3-c3cccnc3)CC2)c(F)c1,-50.2
18,Cc1nn(C)c(C)c1/C=C1/CC2C3CC=C4CC(O)CCC4(C)C3CCC2(C)C1=O (centres unmarked),-8.03
19,COc1ccc(N(CC(O)Cn2c(C)nc3ccccc32)S(=O)(=O)c2ccc(C)cc2)cc1 (centres unmarked),-11.5
20,Cl.O=C(O)CCN1CCOCC1,19.8
21,CC1(C)CC(=O)C2=C(C1)Oc1ncn(Cc3ccco3)c(=N)c1C2c1ccccc1 (centres unmarked),-60.8
22,FC(F)(F)c1ccc(-c2csc(-c3ccno3)n2)cc1,1.72
23,COc1ccc(Nc2nnc(-c3ccc(O)cc3)c3ccccc23)cc1,-64.8

row,SMILES,"hERG current change (%, negative = inhibition) at 10uM [%]"
1,CN(C)CCNc1nc(-c2ccccc2)nnc1C(F)(F)F,-3.83
2,COc1ccc(C(=O)O)nc1C,5.78
3,CCOc1ccccc1NC(=O)COC(=O)c1cc[n+]([O-])cc1,12.3
4,Cc1nc2ccccn2c1C(=O)N/N=C/c1ccccc1,11.6
5,Cc1ccc(S(=O)(=O)NCCC(=O)N2CCN(c3cccc(Cl)c3)CC2)cc1C,4.35
6,Cc1ccc(CNC(=O)CCCn2nc(C)c3c(C)n(-c4ccccc4)nc3c2=O)cc1,5.48
7,CCNc1nc(NCC)nc(SCCOC(=O)c2ccccc2)n1,-39.4
8,O=C(O)c1cccc(Oc2ncnc3sc4c(c23)CCCC4)c1,34.5
9,O=C(COc1ccccc1[N+](=O)[O-])N(Cc1cccc(Br)c1)C1CCS(=O)(=O)C1 (centres unmarked),-57.8
10,CSc1ccccc1NC(=O)c1ccc(N2CC3CC(C2)c2cccc(=O)n2C3)c(NC(=O)c2ccncc2)c1 (centres unmarked),-30.1
11,OC(COC(c1ccccc1)c1ccccc1)CN1CCN(c2ccccn2)CC1 (centres unmarked),-74.7
12,CC1(C)NC(=O)N(CC(O)CN(c2ccccc2)S(=O)(=O)c2ccc([N+](=O)[O-])cc2)C1=O (centres unmarked),-13.7
13,CCOC(=O)C1(CCOc2ccccc2)CCN(Cc2nccn2CC)CC1,-58.2
14,CC1c2[nH]c3ccccc3c2CCN1S(C)(=O)=O (centres unmarked),3.54
15,Cc1ccccc1OCCCCCCN1CCNCC1.O=C(O)C(=O)O,-1.56
16,COc1ccc(N2C(=O)CC(N3CCCCC3)C2=O)cc1 (centres unmarked),18.6
17,COc1ccc(CCN(C)C2CCCN(S(=O)(=O)c3ccccc3)C2)cc1OC (centres unmarked),-77.2
18,Cc1ccc(/C=C/C(=O)N2CCCC(C(N)=O)C2)o1 (centres unmarked),-8.59
19,CCOC(=O)C1CCCN(c2c(C(=O)c3ccccc3)cnc3ccccc23)C1 (centres unmarked),-26.5
20,N#CCc1ccc(NC(=O)c2ccc(S(=O)(=O)N3CCOCC3)cc2)cc1,1.97

# Reference: paper PMC4336329 (PLoS ONE, 2015)
